According to PubChem BioAssay AID652042 (Broad Institute, 2013):
In all, about 1,100 compounds went through this assay and about 350 (32%) were called active. How the calls were made is not given here. These entries were drawn from the full list. Entries that show only a call come without a potency. Potency and affinity values are given separately.

Experiment: viability loss in CEM21 cells – cell-based, CellTiter-Glo luminescence, cherry-picked, cytotoxicity control for viral fusion inhibitor project, dose response (AID 652042)
Conditions: CellTiter-Glo ATP luminescence, 24 h; series mostly up to 35 µM

| Compound | activity change, negative = cytotoxicity |
| --- | --- |
| O=C1c2cccnc2C(Nc2ccc(S(=O)(=O)N3CCCCC3)cc2)N1Cc1ccccc1 (centres undefined) | inactive |
| CCc1ccc(C(=O)CN2C(=O)NC(C)(c3ccc(C)cc3)C2=O)cc1 (centres undefined) | inactive |
| Nc1ccc(S(=O)(=O)c2ccc(N3CCOCC3)c(N)c2)cc1 | inactive |
| CN(C)CC(=O)Nc1ccc2c(c1)[C@H]1C[C@H](CC(=O)NCc3cccc(F)c3)O[C@@H](CO)[C@H]1O2 | inactive |
| COc1ccc(OC)c(NC(=O)COc2ccc3c(c2)CCC3)c1 | inactive |
| Cc1ccc(C(C(=O)NC(C)(C)C)N(Cc2cccs2)C(=O)c2csnn2)cc1 (centres undefined) | inactive |
| O=C(C[C@H]1C[C@H]2c3cc(NC(=O)C4CCC4)ccc3O[C@H]2[C@H](CO)O1)NCc1ccc2c(c1)OCO2 | inactive |
| O=C(C[C@@H]1C[C@@H]2c3cc(NC(=O)C4CCC4)ccc3O[C@@H]2[C@@H](CO)O1)NCc1ccc2c(c1)OCO2 | inactive |
| O=C(C[C@H]1C[C@H]2c3cc(NS(=O)(=O)c4ccc(F)cc4)ccc3O[C@H]2[C@@H](CO)O1)NCc1ccccc1F | inactive |
| O=C(C[C@H]1C[C@@H]2c3cc(NS(=O)(=O)c4ccc(F)cc4)ccc3O[C@@H]2[C@H](CO)O1)NCCc1ccccc1 | inactive |
| COCCNC(=O)C[C@@H]1C[C@H]2c3cc(N(C)C)ccc3O[C@H]2[C@@H](CO)O1 | inactive |
| O=C(C[C@@H]1C[C@H]2c3cc(NC(=O)C4CCOCC4)ccc3O[C@H]2[C@@H](CO)O1)NCc1ccccc1 | inactive |
| CCOC(=O)[C@H]1[C@H]2COc3ccccc3[C@@H]2N2C(=O)c3c(C)cc(C)cc3NC(=O)[C@@]12C | inactive |
| O=C(C[C@@H]1C[C@@H]2c3cc(NC(=O)C4CCOCC4)ccc3O[C@@H]2[C@H](CO)O1)NCc1ccccc1F | inactive |
| Cc1ccc(S(=O)(=O)N(C)c2ccc(C(=O)N3CCN(Cc4ccc5c(c4)OCO5)CC3)cc2)cc1 | inactive |
| CCC1(c2ccccc2)NC(=O)N(CC(=O)Nc2cc(S(=O)(=O)N3CCCCC3)ccc2OC(C)C)C1=O (centres undefined) | inactive |
| c1ccc2c(c1)OCC(c1csc3ncnc(N4CCOCC4)c13)O2 (centres undefined) | inactive |
| COc1ccc([C@@H]2[C@@H]3C(=O)N(C(C)(C)C)C(=O)[C@@H]3[C@]3(CC(C)C)C(=O)N(c4ccccc4)C(=O)N23)cc1 | inactive |
| CCS(=O)(=O)N[C@H]1CC[C@@H](CC(=O)NCc2ccc(Cl)cc2)O[C@@H]1CO | inactive |
| CC12CC3CC(C)(C1)CC(C(=O)NCc1ccncc1)(C3)C2 | inactive |
| CCc1ccc([C@H]2[C@@H]3C(=O)C[C@@H]4C(=O)N(Cc5ccccc5)C(=O)[C@@H]4[C@@H]3CN2S(=O)(=O)c2ccc(C)cc2)cc1 | inactive |

| Compound | activity change, negative = cytotoxicity |
| --- | --- |
| CC(=O)c1c(O)cc2c3c1OC(C)(C)C1CCC(C)(CC31)O2 (centres undefined) | inactive |
| Cc1nc2ccccc2n1CC(=O)NCc1ccccc1 | inactive |
| CCS(=O)(=O)N1Cc2ccccc2CC1C(=O)NC(C)C12CC3CC(CC(C3)C1)C2 (centres undefined) | inactive |
| CCOC(=O)[C@@H]1[C@H]2COc3ccc(Br)cc3[C@@H]2N2C(=O)N(c3ccc(F)cc3)C(=O)[C@@]12C | inactive |
| CCOC(=O)[C@@H]1[C@H]2COc3cc(OC)ccc3[C@H]2N2C(=O)N(c3cccc(F)c3)C(=O)[C@@]12C | inactive |
| O=C(C[C@@H]1C[C@H]2c3cc(NC(=O)Nc4ccccc4)ccc3O[C@H]2[C@H](CO)O1)NCc1cccnc1 | inactive |
| Cc1ccc(S(=O)(=O)N2CCN(S(=O)(=O)c3ccc(C)cc3)C2c2ccccc2)cc1 | inactive |
| c1ccc(CSc2nnc([C@@H]3CCCN3)o2)cc1 | inactive |
| O=C(C1CCCCC1)N1CCCC(c2nc3c(nnn3Cc3ccccc3)c(=O)[nH]2)C1 (centres undefined) | inactive |
| CCN(C[C@H]1N[C@@](CC)(C(=O)OC)[C@H]2C(=O)N(Cc3ccccc3)C(=O)[C@@H]12)S(=O)(=O)c1ccc(C)cc1 | inactive |
| CCN(C[C@H]1N[C@@](C)(C(=O)OC)[C@H]2C(=O)N(Cc3ccccc3)C(=O)[C@@H]12)S(=O)(=O)c1ccc(C)cc1 | inactive |
| O=C(c1ccc(Cl)cc1)N1CCCCC(Sc2nnc(-c3ccc4c(c3)OCO4)o2)C1=O (centres undefined) | inactive |
| Cc1cc(C)c(S(=O)(=O)N2CCN=C2c2ccccc2)cc1C | inactive |
| c1ccc2c(N3CCCCC3)ncnc2c1 | inactive |
| CC(C)[C@H](CN(N=O)[C@@H](Cc1ccccc1)CN(C)N=O)N(CCc1ccccc1)N=O | inactive |
| Cc1ccccc1-n1c(=O)c2ccccc2n2cnnc12 | inactive |
| COc1ccc(NC(=O)C(=O)NCC2CCCN2S(=O)(=O)c2cccs2)cc1 (centres undefined) | inactive |
| COc1ccc(C(=O)NCCc2ccc(Cl)cc2)cc1S(=O)(=O)N1CCCCC1C (centres undefined) | inactive |
| O=C(CN(c1cc(C(F)(F)F)ccc1Cl)S(=O)(=O)c1ccccc1)NCc1cccnc1 | inactive |
| CC(C)(C)N1C(=O)[C@H]2[C@@H](c3ccc(Br)cc3)N3C(=O)N(c4ccccc4)C(=O)[C@@]3(C)[C@H]2C1=O | inactive |
| COc1ccc(Nc2ncc(C(=O)N3CCN(c4ccc(F)cc4)CC3)c3ccccc23)cc1 | inactive |

| Compound | activity change, negative = cytotoxicity |
| --- | --- |
| CO[C@H]1CN(C)C(=O)c2cc(NC(=O)c3ccc(F)cc3)ccc2OC[C@H](C)N(C(=O)CN(C)C)C[C@@H]1C | inactive |
| COc1ccccc1OCC(=O)c1[nH]c(C)c(C(C)=O)c1C | inactive |
| Cc1cccc2cc3c(N)c(C#N)sc3nc12 | inactive |
| O=C1CCCc2c1[nH]c1ccc(Cl)cc21 | inactive |
| O=C(NNS(=O)(=O)c1ccc(F)cc1F)C1Cc2c(ccc3ccccc23)O1 (centres undefined) | inactive |
| Cc1ccc(S(=O)(=O)N(C)C[C@H]2Oc3cc(-c4cccc(F)c4)ccc3S(=O)(=O)N([C@H](C)CO)C[C@H]2C)cc1 | inactive |
| C[C@@H]1CN([C@@H](C)CO)S(=O)(=O)c2ccc(-c3ccccc3)cc2O[C@H]1CN(C)S(C)(=O)=O | inactive |
| C[C@@H]1CN([C@H](C)CO)C(=O)c2cc(NC(=O)Nc3ccccc3)ccc2O[C@@H]1CN(C)S(=O)(=O)c1ccccc1 | inactive |
| COc1ccc(S(=O)(=O)Nc2ccc3c(c2)CC(=O)N([C@@H](C)CO)C[C@H](C)[C@H](CN(C)S(=O)(=O)c2ccc(C)cc2)O3)cc1 | inactive |
| COc1ccc([C@@H]2[C@@H]3C(=O)N(C(C)(C)C)C(=O)[C@@H]3[C@]3(CC(C)C)C(=O)N(c4cccc(Br)c4)C(=O)N23)cc1 | inactive |
| COc1ccc(Cn2nnnc2C(c2cc3cccc(C)c3[nH]c2=O)N2CCOCC2)cc1 (centres undefined) | inactive |
| COc1ccc(C(C(=O)NC2CCCC2)N(C(=O)c2ccoc2C)c2ccc(C)cc2)cc1 (centres undefined) | inactive |
| O=C(NCc1ccco1)c1ccc(Cn2c(=O)c3ccccc3n(Cc3cccc(F)c3)c2=O)cc1 | inactive |
| CCC(=O)N(C)C(c1ccccc1Cl)c1nnnn1-c1c(C)cccc1C (centres undefined) | inactive |
| CCCCCCOc1ccc(OC(=O)c2ccncc2)cc1 | inactive |
| O=C(Nc1ccc(CN2CCS(=O)(=O)CC2)cc1)c1ccc(C(F)(F)F)cc1 | inactive |
| C[C@@H]1CNC(=O)c2c(C(=O)N(C)Cc3ccccc3)ncn21 | inactive |
| O=C1[C@H]2[C@@H](C3CC3)N3C(=O)CN(CC4CC4)C(=O)[C@@]3(Cc3ccccc3)[C@H]2C(=O)N1c1ccccc1 | inactive |
| CC1(C(=O)N/N=C/c2ccc3c(c2)OCO3)CC1(Br)Br (centres undefined) | inactive |
| Cc1ccsc1/C=N/Nc1cccc(C(=O)O)c1 | inactive |
| COc1cc(/C=N/NS(=O)(=O)c2ccc(C)cc2)ccc1OCc1ccc(C(=O)O)cc1 | inactive |

| Compound | activity change, negative = cytotoxicity |
| --- | --- |
| CC1(C(=O)N/N=C/c2cc3c(cc2Br)OCO3)CC1(Br)Br (centres undefined) | inactive |
| CCCn1c(=S)[nH]c2cc(C(=O)N3CCCC(C(=O)OCC)C3)ccc2c1=O (centres undefined) | inactive |
| Cc1cc(C(=O)CN2C(=O)c3ccccc3S2(=O)=O)c(C)n1CC1CCCO1 (centres undefined) | inactive |
| O=C(NC1=NCCS1)C1COc2ccccc2O1 (centres undefined) | inactive |
| O=C(Nc1ccc(S(=O)(=O)N2CCCC2)cc1)c1ccc(CN2CCOCC2)cc1 | inactive |
| COC(=O)c1ccc(NC(=O)c2ccc(CN3CCOCC3)cc2)cc1 | inactive |
| O=S(=O)(c1ccc(Cl)cc1)N1CCCN(c2nc3ccc(Cl)cc3s2)CC1 | inactive |
| O=C(CC1C(=O)NCCN1Cc1cccc(F)c1)NC1CCCCC1 (centres undefined) | inactive |
| CC(C)(C)c1ccc(OCCC(=O)Nc2cccc(S(=O)(=O)N3CCOCC3)c2)cc1 | inactive |
| COc1ccc(NC(=O)Nc2ccc3c(c2)N(C)C(=O)CS3)cc1Cl | inactive |
| CCOc1ccccc1N(C(=O)CNC(=O)c1ccco1)C(C(=O)NC1CCCC1)c1cccnc1 (centres undefined) | inactive |
| CCOc1ccc(S(=O)(=O)NCc2ccncc2)cc1 | inactive |
| O=C(C[C@@H]1C[C@H]2c3cc(NC(=O)C4CCOCC4)ccc3O[C@H]2[C@H](CO)O1)NCc1ccccc1F | inactive |
| CC(C)NC(=O)Nc1ccc2c(c1)C(=O)N([C@@H](C)CO)C[C@@H](C)[C@@H](CN(C)C(=O)CCC(F)(F)F)OCCCC[C@@H](C)O2 | inactive |
| CO[C@H]1CN(C)C(=O)c2cc(NC(C)=O)ccc2OC[C@@H](C)N(Cc2nccs2)C[C@H]1C | inactive |
| COc1ccccc1NC(=O)N[C@@H]1C=C[C@H](CC(=O)NCc2ccc(Cl)c(Cl)c2)O[C@@H]1CO | inactive |
| CC(NC(=O)CN(C)CC(=O)Nc1ccc(Cl)c(C(F)(F)F)c1)c1ccccc1 (centres undefined) | inactive |
| Cc1cccc(N2C(=O)N3[C@H](c4ccc(Br)cc4)[C@@H]4C(=O)N(C(C)(C)C)C(=O)[C@@H]4[C@]3(C)C2=O)c1 | inactive |
| COc1cc2c(c(OC)c1OC)[C@@]1(c3ccccc3)CCCC[C@H]1[C@@H]2NC(=O)C(F)(F)F | inactive |
| Cc1ccccc1OCCCCn1cnc2ccccc21 | inactive |
| CC[C@]1(C(=O)OC)[C@H]2C(=O)N(Cc3ccccc3)C(=O)[C@H]2[C@H]2CN=C(SCc3ccccc3)N21 | inactive |
